In PubChem BioAssay AID1159580 (chemical genetic matrix, 2015):
In all, about 5,500 compounds went through this assay and about 2,000 (36%) were called active. Roughly 18% stayed inconclusive and do not appear here. Cut-off read from the data, not from the text of the source: active = normalized growth mostly below about 0.91 (no sharp cut-off); inconclusive = no clear call, values can overlap the other calls; inactive = mostly above about 0.92. This is one part of the list.

Assay: chemical genetic growth profiling, strain panel (AID 1159580);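 note: tested at 20 µM; growth read once vehicle control cultures reached saturation at 30 °C; 1 = growth at the plate median or of vehicle wells; lower values mean less growth of the strain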
Conditions: S. cerevisiae deletion strains, growth OD
[1] = locus YHR030C, strain SLT2, active compounds read low
[2] = locus YHR079C, strain IRE1, active compounds read low
[3] = locus YJL095W, strain BCK1, active compounds read low
[4] = locus YJR066W, strain TOR1, active compounds read low
[5] = locus YLR113W, strain HOG1, active compounds read low
[6] = locus YNL183C, strain NPR1, active compounds read low
[7] = locus YOR231W, strain MKK1, active compounds read low
[8] = locus YPL256C, strain CLN2, active compounds read low
[9] = locus YAL040C, strain CLN3, active compounds read low
[10] = locus YCL061C, strain MRC1 (second series), active compounds read low
[11] = locus YDR150W, strain NUM1, active compounds read low
[12] = locus YDR363W, strain ESC2, active compounds read low
[13] = locus YER002W, strain NOP16, active compounds read low
[14] = locus YMR263W, strain SAP30, active compounds read low
[15] = locus YMR307W, strain GAS1, active compounds read low
[16] = locus YNL128W, strain TEP1, active compounds read low
[17] = locus YNL153C, strain GIM3, active compounds read low
[18] = locus YNL175C, strain NOP13, active compounds read low
[19] = locus YNL197C, strain WHI3, active compounds read low
[20] = locus YNL224C, strain SQS1, active compounds read low
[21] = locus YOR083W, strain WHI5 (second series), active compounds read low
[22] = locus YJR075W, strain HOC1, active compounds read low
[23] = locus YPL055C, strain LGE1, active compounds read low
[24] = locus YPL241C, strain CIN2, active compounds read low
[25] = locus YNL322C, strain KRE1, active compounds read low

Measured: normalized growth

C[N+]12CC[C@@]34c5ccccc5N5C(=O)CC6OCC=C(C1)[C@H](CC32)[C@@H]6C54 (stereo partly specified)
inactive: [1] 1.02 | [2] 1 | [3] 0.99 | [4] 0.942 | [5] 0.995 | [6] 0.933 | [7] 0.998 | [8] 0.986

N[C@@H](Cn1cc(I)c(=O)[nH]c1=O)C(=O)O
inactive: [9] 0.979 | [10] 0.992 | [11] 0.988 | [12] 1.01 | [13] 0.979 | [14] 1 | [15] 0.992 | [16] 0.977 | [17] 1.03 | [18] 0.993 | [19] 1 | [20] 0.99 | [21] 0.998

CCCn1c(=O)[nH]c(=O)c2[nH]cnc21
inactive: [9] 1.05 | [10] 1.01 | [12] 1.02 | [13] 0.999 | locus YGR229C, strain SMI1, active compounds read low 1 | [22] 1 | [18] 1.01 | [19] 1.01 | [20] 1 | [21] 1 | [23] 1.02 | [24] 1.01

O=c1[nH]c(=O)n([C@H]2C[C@H](O)[C@@H](CO)O2)cc1/C=C/Br
inactive: locus YAL013W, strain DEP1, active compounds read low 1.02 | [9] 0.98 | [10] 1 | [11] 0.994 | [12] 1.03 | [13] 0.977 | [14] 0.998 | [15] 1.01 | [16] 0.944 | [17] 0.999 | [18] 0.964 | [19] 0.936 | [20] 0.994 | [25] 0.999 | [21] 0.999 | [23] 0.998 | [24] 0.99

CCCCOc1cc(CC2CNC(=O)N2)ccc1OC (stereo unspecified)
inactive: locus YAL021C, strain ccr4, active compounds read low 0.939 | locus YAL026C, strain drs2, active compounds read low 1 | locus YAL030W, strain snc1, active compounds read low 1.01 | [9] 1.08 | locus YBL061C, strain skt5, active compounds read low 0.998 | locus YBR009C, strain hhf1, active compounds read low 1.06 | locus YBR023C, strain chs3, active compounds read low 0.992 | locus YBR171W, strain sec66, active compounds read low 0.984 | locus YBR231C, strain swc5, active compounds read low 1.01 | locus YBR279W, strain paf1, active compounds read low 0.999 | locus YCL011C, strain gbp2, active compounds read low 0.984 | locus YCL016C, strain dcc1, active compounds read low 1 | [10] 1 | locus YCL061C, strain MRC1, active compounds read low 0.985 | locus YCL069W, strain vba3, active compounds read low 0.994 | locus YCR088W, strain abp1, active compounds read low 0.987 | locus YDL005C, strain med2, active compounds read low 0.986 | locus YDL040C, strain nat1, active compounds read low 0.999 | locus YDR001C, strain nth1, active compounds read low 0.988 | locus YDR069C, strain doa4, active compounds read low 1.01 | locus YDR137W, strain rgp1, active compounds read low 0.971 | [11] 1.01 | locus YDR159W, strain sac3, active compounds read low 1.07 | locus YDR195W, strain ref2 0.992 | locus YDR297W, strain sur2, active compounds read low 0.993 | locus YDR334W, strain swr1, active compounds read low 0.968 | locus YDR335W, strain msn5, active compounds read low 0.98 | locus YDR392W, strain spt3, active compounds read low 0.975 | locus YEL003W, strain gim4, active compounds read low 0.998 | locus YEL037C, strain rad23, active compounds read low 0.994 | locus YEL061C, strain CIN8 (second series), active compounds read low 0.981 | [13] 1.01 | locus YER015W, strain faa2, active compounds read low 0.994 | locus YER016W, strain bim1, active compounds read low 1.01 | locus YER111C, strain swi4, active compounds read low 1.01 | locus YER155C, strain BEM2 (second series), active compounds read low 1.04 | locus YFR010W, strain ubp6, active compounds read low 0.994 | locus YGL167C, strain pmr1, active compounds read low 1 | locus YGL173C, strain kem1, active compounds read low 0.991 | locus YGL227W, strain vid30, active compounds read low 1 | locus YGL240W, strain doc1, active compounds read low 1.04 | locus YGL253W, strain hxk2, active compounds read low 0.999 | locus YHR013C, strain ard1, active compounds read low 0.979 | locus YHR027C, strain rpn1, active compounds read low 0.992 | [1] 0.97 | [2] 0.973 | locus YHR142W, strain chs7, active compounds read low 0.914 | locus YJL092W, strain hpr5, active compounds read low 0.967 | locus YJL095W, strain BCK1 (second series), active compounds read low 0.989 | [3] 0.978 | locus YJL115W, strain asf1, active compounds read low 0.99 | locus YJL129C, strain trk1, active compounds read low 0.965 | locus YJL154C, strain vps35, active compounds read low 0.993 | locus YJL164C, strain tpk1, active compounds read low 0.972 | locus YJL166W, strain qcr8, active compounds read low 0.996 | locus YJL187C, strain SWE1, active compounds read low 0.998 | [4] 0.935 | [22] 1.01 | locus YKL160W, strain elf1, active compounds read low 0.954 | locus YKR026C, strain gcn3, active compounds read low 0.981 | locus YKR091W, strain srl3, active compounds read low 0.989 | locus YLL001W, strain dnm1, active compounds read low 0.988 | locus YLL026W, active compounds read low 0.998 | locus YLL041C, strain sdh2, active compounds read low 0.984 | locus YLR027C, strain aat2, active compounds read low 0.982 | [5] 0.978 | locus YLR221C, strain rsa3, active compounds read low 0.971 | locus YLR258W, strain gsy2, active compounds read low 1.02 | locus YLR262C, strain YPT6 (second series), active compounds read low 1 | locus YLR320W, strain mms22, active compounds read low 1.02 | locus YLR342W, strain FKS1, active compounds read low 1 | locus YLR357W, strain rsc2, active compounds read low 1.02 | locus YLR370C, strain arc18, active compounds read low 0.978 | locus YLR384C, strain iki3, active compounds read low 0.993 | locus YML120C, strain ndi1, active compounds read low 0.968 | locus YMR058W, strain fet3, active compounds read low 0.978 | locus YMR125W, strain sto1, active compounds read low 1.02 | locus YMR129W, active compounds read low 0.992 | locus YMR205C, strain PFK2, active compounds read low 1.06 | locus YMR231W, strain pep5, active compounds read low 1 | locus YNL071W, strain lat1, active compounds read low 0.987 | [16] 1.01 | [18] 1.02 | [6] 0.956 | [19] 1.03 | locus YNL209W, strain ssb2, active compounds read low 1 | [20] 1.01 | locus YNL248C, strain rpa49, active compounds read low 0.93 | locus YNL322C, strain KRE1 (second series), active compounds read low 0.987 | [25] 1.02 | locus YNR049C, strain mso1, active compounds read low 0.992 | locus YOR001W, strain rrp6, active compounds read low 0.951 | locus YOR070C, strain gyp1, active compounds read low 1.01 | locus YOR080W, strain dia2, active compounds read low 0.99 | [21] 1 | locus YOR083W, strain WHI5, active compounds read low 0.944 | locus YOR106W, strain vam3, active compounds read low 0.958 | [7] 0.976 | locus YOR265W, strain rbl2, active compounds read low 0.998 | locus YOR270C, strain vph1, active compounds read low 0.94 | locus YOR290C, strain snf2, active compounds read low 0.987 | locus YPL051W, strain arl3, active compounds read low 0.963 | locus YPL078C, strain atp4, active compounds read low 0.921 | locus YPL106C, strain sse1, active compounds read low 1.04 | locus YPL240C, strain hsp82, active compounds read low 0.99 | [8] 0.948
